# Reference: PubChem BioAssay AID504832 (National Center for Advancing Translational Sciences (NCATS), 2011)
# The campaign covered roughly 310,000 compounds. About 18,000 (5.8%) were called active. Another 22% or so got no clear call; they are omitted. Shown is part of a subset that was picked to be rich in actives. A call without a number means that no potency is given here. A number with no mark means an inactive call. Calls come from the whole dose curve; as a rule, active = well fitted inhibition curve with a large enough effect; inconclusive = small, poorly fitted or top-dose-only effect, or another doubt; inactive = no such curve, though single readings can be large or run the other way.
# Assay: Primary qHTS for delayed death inhibitors of the malarial parasite plastid, 48 hour incubation
# Settings: P. falciparum luciferase growth in erythrocytes; series mostly up to 28.7 µM
# Method in brief: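 Here the parasites carry a stable luciferase gene and grow inside erythrocytes in Albumax-based RPMI medium with compound for one erythrocytic cycle. Activity is scored as loss of luminescent signal.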
# Potency is the fitted concentration of half-maximal effect.
Structure (SMILES),Potency,"activity change, negative = inhibition"
CCN(CC)c1ccc(C(=O)NNC(=O)CCc2nc3ccccc3c(=O)[nH]2)cc1,inactive,
CCCCC(=O)Nc1nnc(S(=O)(=O)N(C)Cc2ccco2)s1,inactive,
Cc1[nH]c(C)c(S(=O)(=O)N2CCN(c3cccc(C(F)(F)F)c3)CC2)c1C(=O)N1CCCC1,inactive,
CCCC1(C(=O)OC)NC(c2ccco2)C2C(=O)N(C)C(=O)C21 (stereo not given),inactive,
Cc1ccc(C)c(C(C)NC(=O)C2CCCO2)c1 (stereo not given),inactive,
COc1cc2ccccc2cc1C(=O)Nc1ccc(NC(=O)c2cccs2)cc1,11.7 µM (active),
COCCN(CCOC)C(=S)Nc1ccccc1Cl,inactive,
COc1ccccc1OCC(=O)Nc1ccccc1C(=O)NC1CC1,inactive,
CCN(CCn1cccn1)Cc1cn[nH]c1-c1ccc(OC)cc1F,inactive,
CCC(C)(C)n1nnnc1C(c1ccccc1OC)N1CCSCC1 (stereo not given),11.7 µM (active),
Cc1ccc(C(=O)C[n+]2cc(-c3ccccc3)n3c2CCCCC3)cc1,1.85 µM (active),
CC(C)CCNC(=O)C1CCCN(S(=O)(=O)c2ccc(F)cc2)C1 (stereo not given),inactive,
Cc1cccc(OC(C)C(=O)N2CCc3ccccc3C2)c1 (stereo not given),inactive,
COc1ccc(Cl)cc1NC(=O)CNc1ccccc1F,inactive,
Nc1ccccc1Sc1ccc(C(F)(F)F)cc1[N+](=O)[O-],inactive,
COc1ccc(CCn2c(=N)c(C(=O)NCc3ccco3)cc3c(=O)n4cccc(C)c4nc32)cc1,0.465 µM (active),
Oc1ccc(/C=N/Nc2ccc(C(F)(F)F)cn2)cc1O,inactive,
Cc1nnc(SCC(=O)NCc2ccccc2)s1,inactive,
Cc1c(CN2CCC(CO)(CCOc3ccccc3)CC2)[nH]c2ccc(Cl)cc12,3.7 µM (active),
CS(=O)(=O)N1CCCC(C(=O)Nc2ccccc2C(F)(F)F)C1 (stereo not given),inactive,
O=C(CN1C(=O)c2ccccc2S1(=O)=O)NC1CCCCC1,inactive,
COC(=O)C[n+]1cccc2ccccc21,inactive,
COc1cccc(N2CCN(c3ccc4nnc(CCC(=O)N5CCN(C)CC5)n4n3)CC2)c1,inactive,
COc1ccc(S(=O)(=O)NCCOc2ccccc2)cc1F,inactive,
Cc1ccc2c(cnn2C(=O)CCC(=O)NC2CCCC2)c1,inactive,
CCOc1ccc(C(=O)COC(=O)c2ccc(-n3cnnn3)cc2)cc1,inactive,
COc1ccc(C2NC(=O)N(C)C(C)=C2[N+](=O)[O-])cc1 (stereo not given),inactive,

Structure (SMILES),Potency,"activity change, negative = inhibition"
COc1cc(OC)cc(C(=O)NNC(=O)CCOc2ccccc2OC)c1,inactive,
CCCCCn1c(=O)[nH]c2cc(C(=O)NCCCN3CCCCC3C)ccc2c1=O (stereo not given),9.28 µM (active),
O=C(Cn1nc([N+](=O)[O-])nc1Br)NC1CCCCC1,1.47 µM (active),
Cc1ccc(NC(=O)Cn2c(C)csc2=O)cc1,inactive,
O=C(NCC1(N2CCCCC2)CCCCC1)c1ccc(NS(=O)(=O)c2ccc(F)cc2)cc1,14.7 µM (active),
CC(C)c1ccc(NC2CCCN(C(=O)c3ccncc3)C2)cc1 (stereo not given),5.86 µM (active),
COc1ccc(CNC(=O)c2cc(=O)c3c(C)cc(C)cc3o2)cc1,inactive,
CC(C)CCNC(=O)c1ccc2c(Cl)c3c(nc2c1)CCC3,inactive,
CCN(CC)c1ccc(S(=O)(=O)N2CCCCC2)cc1NC(=O)C1=COCCO1,13.1 µM (active),
COc1ccccc1S(=O)(=O)c1c(C)cc(C)[nH]c1=O,inactive,
O=C(COc1ccc(Cl)cc1)NC(=S)Nc1ccccc1N1CCOCC1,inactive,
CN(Cc1ccccc1)c1nc2c(c(=O)[nH]c(=O)n2C)n1CCSc1nc2ccccc2[nH]1,8.28 µM (active),
CC(=O)c1c(C)[nH]c(C(=O)OCC(=O)Nc2c(C)cccc2C)c1C,inactive,
Cc1ccc(-c2nn(-c3ccccc3)cc2CN(Cc2ccccc2)C(=O)CCC(=O)O)o1,inactive,
CCc1cccc(NC(=O)CCC(=O)O)c1,inactive,
COc1cccc(NC(=O)NCc2ccc(F)cc2)c1,inactive,
CSCC[C@H](NC(=O)N1CCn2c1nc1ccccc12)C(=O)NCc1ccc2c(c1)OCO2,inactive,
CCN(CC(=O)Nc1c(F)cccc1F)C(=O)CN1c2cccc3cccc(c23)S1(=O)=O,inactive,
CN(C(=O)C1CCN(c2ncnc3c2nc2n3CCCCC2)CC1)C1CCCCC1,inactive,
COc1ccc(-n2c(SCC(=O)OC(C)C)nnc2-c2ccccn2)cc1,inactive,
O=C(Nc1ccc(NC(=O)c2ccccc2F)cc1)c1ccccc1F,inactive,
CC(=O)Nc1ccc(NC(=O)[C@@H](NC(=O)c2cccc(C)c2)C(C)C)cc1,inactive,
COc1ccc(-c2cc(=O)oc3cc(OC(C)C(=O)NCC4CCC(C(=O)O)CC4)ccc23)cc1 (stereo not given),inactive,
O=C(NCCc1nnc2ccc(SCC(=O)N3CCOCC3)nn12)c1ccccc1,inactive,
O=C1OC(c2ccc(Cl)cc2)=N/C1=C\c1cccnc1,inactive,
COc1ccc(C2(CNC(=O)Cc3ccc(OC)c(OC)c3)CCCC2)cc1,inactive,
O=C(Nc1ccccc1C(=O)NCCCn1ccnc1)c1ccc(Cl)cc1Cl,9.28 µM (active),

Structure (SMILES),Potency,"activity change, negative = inhibition"
COCCN(Cc1ccccc1)C(=O)Cc1ccc(S(=O)(=O)N2CCOCC2)s1,10.4 µM (active),
CCN1C(=O)[C@H]2[C@@H](c3ccc(-c4ccc(F)cc4)cc3)N[C@@](Cc3ccccc3)(C(=O)OC)[C@H]2C1=O,4.65 µM (active),
S=c1[nH]nc(-c2cc(-c3ccsc3)n[nH]2)n1-c1ccccc1,inactive,
COc1cccc2cc(C(=O)NCc3ccc(C)cc3)c(=N)oc12,inactive,
CCCCNC(=O)N(O)C1N(/N=C/c2ccc(N(C)C)cc2)C(=S)SC1(C)C (stereo not given),,-2.29% [at 0.00184 µM]
CCOC(=O)Cc1ncccc1C(=O)Nc1ccc(OC)cc1,13.1 µM (active),
Cc1cc(C(=O)COC(=O)c2cccs2)c(C)n1-c1c(C)n(C)n(-c2ccccc2)c1=O,inactive,
Cn1c(Cc2cccs2)nnc1SCC(=O)Nc1ccccc1,inactive,
O=C(CSc1nnnn1-c1ccc(O)cc1)c1ccc(F)cc1,inactive,
Cc1ccc(C(=O)CS(C)(=O)=O)cc1,inactive,
CCCCN(C(=O)c1ccc(S(=O)(=O)N2CCOCC2)cc1)C1CCS(=O)(=O)C1 (stereo not given),inactive,
COCCN1C(=O)C(=O)/C(=C(/O)c2ccc(S(=O)(=O)N3CCOCC3)cc2)C1c1ccc(O)c(OC)c1 (stereo not given),inactive,
CCn1c(C)cc(=O)cc1-c1ccc(Cl)cc1,inactive,
Cc1ccc(-c2nn(-c3ccccc3)cc2/C=C2\SC(=S)N(CCCCCC(=O)O)C2=O)o1,4.65 µM (active),
COc1cccc(C(=O)NCCS(=O)(=O)NCC2CCCO2)c1 (stereo not given),inactive,
O=c1c2ccccc2oc2nc(C3CCCCC3)n(Cc3ccco3)c(=O)c12,13.1 µM (active),
Cc1ccc(C)c(NC(=O)c2ccc3nccnc3c2)c1,inactive,
COC(=O)c1c(NC(=O)C(=O)N2CCCCC2)sc2c1CC(C)(C)OC2,inactive,
C=CCNC(=O)c1ccccc1SCc1c(C)noc1C,inactive,
CC(=O)NCCC(=O)Nc1cc(S(=O)(=O)N2CCCCC2)ccc1Oc1cccc(C)c1,inactive,
Cc1ccc(C(=O)CSc2ccccc2C(=O)O)cc1,inactive,
CCS(=O)(=O)Nc1cccc(-c2cc(-c3ccccc3)c3cc(C)ccc3n2)c1,inactive,
Cc1ccc(C(=O)C(C)OC(=O)Cc2n[nH]c(=O)c3ccccc23)cc1C (stereo not given),inactive,
Cc1ccc(N(Cc2ccc(C(=O)Nc3ccccc3C(=O)NCc3ccco3)cc2)S(C)(=O)=O)cc1C,3.7 µM (active),
O=C(c1cnc(Cl)c(Cl)c1)N1CCN(S(=O)(=O)c2ccc(F)cc2)CC1,inactive,
C/C(CC(=O)NCc1ccc(Cl)cc1)=N\NC(=O)COc1ccc(C)cc1Br,inactive,
CC(C)Oc1ccc(S(=O)(=O)N2CCOCC2)cc1NC(=O)C1CCCC1,inactive,

Structure (SMILES),Potency,"activity change, negative = inhibition"
NC(=O)NC(=O)C(OC(=O)CCNS(=O)(=O)c1ccccc1)c1ccccc1 (stereo not given),inactive,
CCn1c(SCC(=O)N/N=C/C=C/c2ccccc2[N+](=O)[O-])nnc1-c1ccccc1,inactive,
COc1ccccc1C(=O)NC(=S)Nc1ccccc1N1CCCCC1,inactive,
O=C(NCc1ccco1)C(c1ccncc1)N(C(=O)Cn1nnc2ccccc21)c1ccccc1 (stereo not given),inactive,
CCN(CC)C(=O)c1sc2nc(-c3ccccc3)ccc2c1N,inactive,
Cc1ccc2c(c1)N(CC(=O)NCCCN1CCCCC1)C(=O)c1cccnc1O2,inactive,
O=C(Cn1ccc2cc(S(=O)(=O)N3CCCC3)ccc21)NCc1ccccc1,inactive,
CNC(=O)O/N=C(\N)Cc1csc2ccc(Cl)cc12,3.7 µM (active),
Cc1ccc(S(=O)(=O)N(CC(=O)NCCSC2CCCCC2)c2ccccc2F)cc1,4.65 µM (active),
CCN1CCN(C(=O)C2CCN(S(=O)(=O)c3cc(Cl)ccc3Cl)CC2)CC1,inactive,
N#Cc1c(-c2ccccc2)c(-c2ccccc2)n[nH]c1=O,inactive,
Cn1nc(-c2ccccc2)c2cc([N+](=O)[O-])ccc21,inactive,
COc1ccc(S(=O)(=O)NCc2cccnc2)cc1NC(=O)c1ccc(C)cc1,inactive,
COc1ccccc1Nc1nnc(SC(C)C(=O)NC2CC2)s1 (stereo not given),10.4 µM (active),
CSCc1nnc(NC(=O)c2ccc(S(=O)(=O)N3CCCCC3C)cc2)o1 (stereo not given),inactive,
Cc1nnc(SCC(=O)N2CCN(c3ccccc3)CC2)n1-c1ccccc1,inactive,
O=C1C=C(c2cccc(Cl)c2O)C[C@@H](c2ccc(F)cc2)C1,2.08 µM (active),
CCOCCOC(=O)C1=C(C)NC(=O)NC1c1ccc2c(c1)OCO2 (stereo not given),inactive,
Cn1nc(C(F)(F)F)c(-c2ccc(F)cc2)c1NC(=O)CSCC(=O)O,inactive,
COc1ccc(Nc2ncnc3sc(C)cc23)cc1,inactive,
CCN(C(=O)CN1C(=O)/C(=C/c2ccc(F)cc2)SC1=S)C1CCS(=O)(=O)C1 (stereo not given),inactive,
COc1ccccc1NC(=O)CSc1nnc(CNC(=O)c2ccccc2F)o1,inactive,
O=C(CSc1ccc(-c2ccco2)nn1)Nc1cccc(F)c1,inactive,
COc1ccc(CCN(Cc2cc3cccc(C)c3[nH]c2=O)C(=O)N2CCCC2)cc1OC,8.28 µM (active),
